In PubChem BioAssay (EPA / NIEHS):
Records with an inconclusive call do not appear. Activity calls are given as the source filed them. The calls were made as follows, unless noted: active = hit-call score of the fitted dose curve at least 0.9, where 1 is the maximum; inconclusive = response in the unintended direction; inactive = score below 0.9.

What was measured:
[1] = read-out: Cellular tumor antigen p53 (Homo sapiens) (UniProt P04637); assay: LTEA_HepaRG_TP53: Life Technologies and Expression Analysis (LTEA) Assay for Tumor Protein P53 (TP53) using HepaRG (AID 2283537; active = hit-call score of the fitted dose curve at least 0.9, where 1 is the maximum; inactive = score below 0.9); conditions: mRNA level, 48 h; actives raise or lower the signal
Method in brief: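 TP53 transcript measured by qRT-PCR, normalized to three housekeeping genes, after 48 h treatment of human HepaRG cultures with chemicals from 100 uM downward in half-log steps (0.5% DMSO vehicle, serum-free induction medium). Up- or down-regulation fitted against DMSO.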

[2] = read-out: UDP glucuronosyltransferase (UGT1A1), UGT1A1 (gene 54658); assay: LTEA_HepaRG_UGT1A1: Life Technologies and Expression Analysis (LTEA) Assay for UDP glucuronosyltransferase (UGT1A1) using HepaRG (AID 2283538; active = hit-call score of the fitted dose curve at least 0.9, where 1 is the maximum; inactive = score below 0.9); conditions: mRNA level, 48 h; actives raise or lower the signal
Method in brief: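 Readout is UGT1A1 transcript level by qRT-PCR, normalized to three housekeeping genes, after 48 h chemical treatment of HepaRG cells. Concentrations ran from 100 uM down in half-log steps with 0.5% DMSO, and gain or loss relative to DMSO was fitted.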

[3] = read-out: UDP glucuronosyltransferase (UGT1A6), UGT1A6 (gene 54578); assay: LTEA_HepaRG_UGT1A6: Life Technologies and Expression Analysis (LTEA) Assay for UDP glucuronosyltransferase (UGT1A6) using HepaRG (AID 2283539; active = hit-call score of the fitted dose curve at least 0.9, where 1 is the maximum; inactive = score below 0.9); conditions: mRNA level, 48 h; actives raise or lower the signal
Method in brief: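 Expression was quantified by TaqMan qRT-PCR on Fluidigm arrays with ACTB/GAPDH/POLR2A normalization and bidirectional fitting against 0.5% DMSO. HepaRG cells (~100,000/well) were treated in duplicate for 48 h at eight half-log concentrations up to 100 uM in serum-free induction medium.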

[4] = read-out: X-box binding protein 1 (XBP1), XBP1 (gene 7494); assay: LTEA_HepaRG_XBP1: Life Technologies and Expression Analysis (LTEA) Assay for X-box binding protein 1 (XBP1) using HepaRG (AID 2283540; active = hit-call score of the fitted dose curve at least 0.9, where 1 is the maximum; inactive = score below 0.9); conditions: mRNA level, 48 h; actives raise or lower the signal
Method in brief: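 XBP1 transcript by qRT-PCR (housekeeping-normalized: ACTB, GAPDH, POLR2A) after 48 h chemical treatment of HepaRG cells, 8-point half-log series topping at 100 uM, vehicle 0.5% DMSO. Gain and loss of signal fitted relative to DMSO.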

[5] = LTEA_HepaRG_LDH_cytotoxicity: Cytotoxicity Assessment in the Life Technologies and Expression Analysis (LTEA) Assay (AID 2283563);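 as to AC50: LDH activity released into spent culture medium as a marker of cell death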
Method in brief: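 LDH release into culture medium read after 48 h chemical treatment of HepaRG cells. Duplicate wells, eight-point half-log series topping at 100 uM, 0.5% DMSO vehicle and baseline.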

[6] = ATG_XTT_Cytotoxicity: Cytotoxicity Assessment in the Attagene TRANS-FACTORIAL HepG2 Assay (AID 2283584)
Method in brief: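 Viability endpoint from XTT after 24 h chemical exposure of reporter-transfected human HepG2 liver cells; signal loss fitted relative to DMSO negative control.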

[7] = molecular target: Cellular tumor antigen p53 (Homo sapiens) (UniProt P04637); assay: TOX21_p53_BLA_p2_ratio: Tox21 HCT-116 p53 Agonism Beta-lactamase Assay, Ratio, Phase 2 (AID 2283592)
Cellular tumor antigen p53 (Homo sapiens), sequence (P04637 whole entry, looked up): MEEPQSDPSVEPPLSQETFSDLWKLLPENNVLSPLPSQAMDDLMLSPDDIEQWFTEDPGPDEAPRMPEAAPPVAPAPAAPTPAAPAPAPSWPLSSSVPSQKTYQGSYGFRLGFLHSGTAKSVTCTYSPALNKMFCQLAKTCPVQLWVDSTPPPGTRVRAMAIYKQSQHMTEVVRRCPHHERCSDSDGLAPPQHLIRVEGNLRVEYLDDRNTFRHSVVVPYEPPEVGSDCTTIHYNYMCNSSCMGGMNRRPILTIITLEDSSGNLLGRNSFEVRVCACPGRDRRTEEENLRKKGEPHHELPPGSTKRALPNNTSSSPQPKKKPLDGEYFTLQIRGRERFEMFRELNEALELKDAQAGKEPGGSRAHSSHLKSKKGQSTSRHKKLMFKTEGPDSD
Method in brief: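 Gain-of-signal p53 agonism was scored from the beta-lactamase FRET ratio (460/530 nm, 405 nm excitation) in HCT116 cells treated 16 h at 37C, 5% CO2, with DMSO serving as negative control and baseline.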

[8] = TOX21_p53_BLA_p3_viability: Viability Assessment in the Tox21 HCT-116 p53 Agonism Beta-lactamase Assay, Phase 3 (AID 2283593);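 also: cells exposed to compound for 16 h before reading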
Method in brief: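 HCT-116 cells (4000/well) rested 5 h at 37C, then got DMSO compounds by pin tool (217-fold dilution) for 16 h at 37C, 5% CO2. After the bla read, CellTiter-Glo was added and luminescence read at 30 min, room temperature.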

[9] = molecular target: Cellular tumor antigen p53 (Homo sapiens) (UniProt P04637); assay: TOX21_p53_BLA_p3_ratio: Tox21 HCT-116 p53 Agonism Beta-lactamase Assay, Ratio, Phase 3 (AID 2283596)
Method in brief: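 HCT116 p53-bla cells (4000/well) given compound in DMSO (217-fold dilution) after 5 h, incubated 16 h at 37C. CCF4-AM substrate 2 h at room temperature; 460/530 nm emission ratio, gain fitted against DMSO.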

[10] = TOX21_p53_BLA_p4_viability: Viability Assessment in the Tox21 HCT-116 p53 Agonism Beta-lactamase Assay, Phase 4 (AID 2283597);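 also: hits lower the luminescence signal meaning cytotoxicity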
Method in brief: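 Following a 16 h exposure at 37C, the treated HCT116 wells were first read for the FRET ratio. They were then lysed with CellTiter-Glo, and ATP luminescence was recorded after 30 min at room temperature.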

[11] = TOX21_p53_BLA_p5_viability: Viability Assessment in the Tox21 HCT-116 p53 Agonism Beta-lactamase Assay, Phase 5 (AID 2283600)
Method in brief: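 After the 460/530 nm beta-lactamase measurement, the wells received an ATP-detection luciferase reagent; signal was read 30 min later at RT. Compound treatment lasted 16 h on cells pre-incubated 5 h post-seeding.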

[12] = molecular target: Cellular tumor antigen p53 (Homo sapiens) (UniProt P04637); assay: TOX21_p53_BLA_p4_ratio: Tox21 HCT-116 p53 Agonism Beta-lactamase Assay, Ratio, Phase 4 (AID 2283601)
Method in brief: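 HCT116 cells carrying an inducible beta-lactamase reporter were plated at 4000 cells/well, rested 5 h, then exposed to compounds in DMSO (217-fold dilution) for 16 h at 37C. CCF4-AM substrate was loaded 2 h at room temperature; 460/530 nm emission ratio scored gain-of-signal versus DMSO.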

[13] = Tanguay_ZF_120hpf_MORT_legacy: (Legacy) Oregon State University Tanguay Lab 120 Hour Post-fertilization zebrafish Assay for Mortality (AID 2283633)
Method in brief: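 Static waterborne exposure from 6 to 120 hpf at 28C of single dechorionated wild-type (5D) embryos per well, 0.64% DMSO final. Death recorded present/absent by brightfield at 24 and 120 hpf.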

[14] = Tanguay_ZF_120hpf_AXIS_legacy: (Legacy) Oregon State University Tanguay Lab 120 Hour Post-fertilization zebrafish Assay for Body Axis Malformation (AID 2283635)
Method in brief: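 Binary scoring of axis defects at 120 hpf under brightfield, fitted positive versus DMSO. Tropical 5D embryos, chorion removed by pronase at 4 hpf, were singly exposed in sealed, dark plates at 28C from 6 hpf; DMSO 0.64% final.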

[15] = Tanguay_ZF_120hpf_EYE_legacy: (Legacy) Oregon State University Tanguay Lab 120 Hour Post-fertilization zebrafish Assay for Eye Malformation (AID 2283636);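 also: binary presence or absence of eye malformation scored by brightfield in 120 hpf larvae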
Method in brief: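 Dechorionated wild-type Tropical 5D zebrafish embryos were exposed statically from 6 hpf, one per well, to 120 hpf at 28C in sealed, foil-covered plates with 0.64% DMSO. Eye malformation was scored present/absent by brightfield microscopy against DMSO controls.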

[16] = Tanguay_ZF_120hpf_JAW_legacy: (Legacy) Oregon State University Tanguay Lab 120 Hour Post-fertilization zebrafish Assay for Jaw Malformation (AID 2283638)
Method in brief: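 Binary jaw-malformation call at 120 hpf by brightfield microscopy. Embryos (Tropical 5D strain, chorion removed at 4 hpf) were dosed statically at 6 hpf, one per well, at 28C with 0.64% DMSO. Embryos that died were not scored.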

[17] = TOX21_p53_BLA_p2_viability: Viability Assessment in the Tox21 HCT-116 p53 Agonism Beta-lactamase Assay, Phase 2 (AID 2283591);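 also: compound exposure lasted 16 h at 37 °C; actives lower the ATP signal meaning cytotoxicity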
Method in brief: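 HCT-116 p53-bla cells (4000/well) rested 5 h at 37C, then received compounds in DMSO (217-fold dilution) for 16 h at 37C, 5% CO2. After the CCF4 read, CellTiter-Glo was added; ATP luminescence was read after 30 min at room temperature.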

[18] = Tanguay_ZF_120hpf_SNOU_legacy: (Legacy) Oregon State University Tanguay Lab 120 Hour Post-fertilization zebrafish Assay for Snout Malformation (AID 2283637)
Method in brief: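 Tropical 5D wild-type zebrafish embryos, dechorionated with pronase at 4 hpf, were exposed singly from 6 hpf to 120 hpf statically at 28C in 0.64% DMSO. Snout malformation was scored present/absent by brightfield microscopy, fitted against DMSO.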

[19] = molecular target: Cellular tumor antigen p53 (Homo sapiens) (UniProt P04637); assay: TOX21_p53_BLA_p5_ratio: Tox21 HCT-116 p53 Agonism Beta-lactamase Assay, Ratio, Phase 5 (AID 2283599)
Method in brief: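 HCT-116 cells carrying a p53-inducible beta-lactamase reporter were seeded at 4000 cells/well and dosed after 5 h with compound in DMSO (217-fold dilution). After 16 h at 37C, CCF4-AM substrate was added for 2 h, and the 460/530 nm emission ratio was scored as gain-of-signal versus DMSO.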

[20] = Tanguay_ZF_120hpf_YSE_legacy: (Legacy) Oregon State University Tanguay Lab 120 Hour Post-fertilization zebrafish Assay for Yolk Sac Edema (AID 2283634)
Method in brief: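 Presence or absence of yolk sac edema was recorded at 120 hpf in surviving larvae. These were wild-type Tropical 5D embryos, chorion removed at 4 hpf, held in static exposure at 28C from 6 hpf with 0.64% DMSO vehicle.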

Measured: AC50

CC(C)=CCCC(C)=CC=O
not listed: [17] | [18] | [19] | [20]
inactive: all other assays above

C1N2CN3CN1CN(C2)C3
not listed: [9] | [13] | [19] | [20]
inactive: all other assays above

COc1ccc(/C=C/S(=O)(=O)NC(=O)c2ccc(C)cc2Cl)cc1
active: [7] 28 µM | [19] 29.5 µM | [12] 21.2 µM
not listed: [9] | [10] | [13] | [14] | [15] | [18] | [20]
inactive: all other assays above

CCOCCOCCOCCO
not listed: [8] | [9] | [10] | [11] | [14] | [16]
inactive: all other assays above

COC(=O)c1ccccc1O
not listed: [9] | [13] | [18] | [19]
inactive: all other assays above

C1=CCCC=CCCC=CCC1
not listed: [7] | [8] | [11]
inactive: all other assays above

CCCN(C1CCN(C(=O)C2CCNCC2)CC1)[C@@H]1CCc2ccc(OC)cc2C1
active: [2] 69.3 µM | [3] 81 µM | [4] 28.2 µM | [5] 76.1 µM
not listed: [9] | [10] | [19] | [20]
inactive: all other assays above

O=C(NS(=O)(=O)/C=C/c1ccccc1)c1ccc(F)cc1Cl
active: [2] 17.1 µM | [4] 26.3 µM | [7] 13 µM | [19] 13.5 µM | [12] 22 µM
not listed: [8] | [9] | [10] | [11] | [18] | [20]
inactive: all other assays above
